# Experimental data taken from the supplement of paper PMC10105736.
# Values without a mark were called inactive.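 Rule for the calls: active = MAPPIT score above the 99th percentile of random reference set scores in the same batch; inactive = at or below it.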
# Key:
# Assay in all cases: MAPPIT interaction score (arbitrary units); higher = stronger binary interaction signal, active = hit call of the paper
# [1] = target: grp; conditions: MAPPIT configuration: N-N; pair source set: DPIM
# [2] = target: gus; conditions: MAPPIT configuration: N-N; pair source set: Finley_Y2H
# [3] = target: gukh; conditions: MAPPIT configuration: N-C; pair source set: Lit-BM-16
# [4] = target: mRpL39; conditions: MAPPIT configuration: N-N; pair source set: DPIM
# [5] = target: hid; conditions: pair source set: RRS
# [6] = target: ihog; conditions: pair source set: Lit-BM-16
# [7] = target: isoQC; conditions: MAPPIT configuration: N-N; pair source set: DPIM
# [8] = target: jvl; conditions: pair source set: RRS
# [9] = target: gsb-n; conditions: MAPPIT configuration: N-N; pair source set: Finley_Y2H
# [10] = target: htl; conditions: MAPPIT configuration: N-N; pair source set: RRS
# [11] = target: glob1; conditions: MAPPIT configuration: N-N; pair source set: RRS
# [12] = target: ix; conditions: pair source set: Lit-BM-16
# 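Note: HEK293T cells with Epo stimulation, STAT-responsive firefly luciferase reporter, fold induction versus unstimulated cells divided by the larger fold induction of two negative controls lacking either bait or prey.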
binder,measurement,setting,value
CG6724 (protein) MDVDNGEGQVQVHLKTKQEHYAVPDVPYAIDGTVTTVELNTFVNALLRQKDGSSDTDFDFLVFDEYLRGRLCDHLREKAISFEDAIEIEYVERFPAPEPQDCLLHDDWVSAVKARGKWILSGCYDNTLNLWTNKGKHILTISGHTAPIKAVDWISLDEETGRFVSTSQDQTAMLWQWNVGSNSVECVSVCKGHERGVDSVSVSPDGLRFATGSWDTMLKVWSAELDDAVEGSSKRMKESGVRTPKITLQGHRESVSAVQWMDATTLLTGSWDHTLKVWDLSLEGIKTEISTNKSIFDASYSKLNRLILTASADKNLRLYDPRTNQGSVVRNTYLGHNAWVQTVMWSTTEEFLFVSGAYDNQNKLWDCRSPKAPLYDLLGHGEKVLDIDWSNPKYIVSGGVDNTVRVFKSRKALAEEAETK,MAPPIT interaction score,[1],0.11
Sirt2 (protein) MDKVRRFFANTLHLGGSSDAKEEVKVEKVIPDLSFDGFAEHWRVHGFRKIVTMVGAGISTSAGIPDFRSPGSGLYSNLKKYELPHPTAIFDLDYFEKNPAPFFALAKELYPGSFIPTPAHYFIRLLNDKGLLQRHYTQNIDTLDRLTGLPEDKIIEAHGSFHTNHCIKCRKEYDMDWMKAEIFADRLPKCQKCQGVVKPDIVFFGENLPKRFYSSPEEDFQDCDLLIIMGTSLEVQPFASLVWRPGPRCIRLLINRDAVGQASCVLFMDPNTRSLLFDKPNNTRDVAFLGDCDAGVMALAKALGWDQELQQLITSERKKLSGSQNSEELQQGKEKPQSDPDKMTSGDRDKKDASL,MAPPIT interaction score,[2],-0.0617
dlg1 (protein) MPVKKQEAHRALELLEDYHARLSEPQDRALRIAIERVIRIFKSRLFQALLDIQEFYELTLLDDSKSIQQKTAETLQIATKWEKDGQAVKIADFIKSSNLNRNCAYEFNNDASSNQTNQSALNQNPIANNVSAQAQAEALSRTFKSELEEILNQRMRIESDTENAKEPTVEQQQKQQQAQQRSSRSPQQQNPQQQQGSKSRSGSQTVNGDDSWLYEDIQLERGNSGLGFSIAGGTDNPHIGTDTSIYITKLISGGAAAADGRLSINDIIVSVNDVSVVDVPHASAVDALKKAGNVVKLHVKRKRGTATTPAAGSAAGDARDSAASGPKVIEIDLVKGGKGLGFSIAGGIGNQHIPGDNGIYVTKLMDGGAAQVDGRLSIGDKLIAVRTNGSEKNLENVTHELAVATLKSITDKVTLIIGKTQHLTTSASGGGGGGLSSGQQLSQSQSQLATSQSQSQVHQQQHATPMVNSQSTEPGSRYASTNVLAAVPPGTPRAVSTEDITREPRTITIQKGPQGLGFNIVGGEDGQGIYVSFILAGGPADLGSELKRGDQLLSVNNVNLTHATHEEAAQALKTSGGVVTLLAQYRPEEYNRFEARIQELKQQAALGAGGSGTLLRTTQKRSLYVRALFDYDPNRDDGLPSRGLPFKHGDILHVTNASDDEWWQARRVLGDNEDEQIGIVPSKRRWERKMRARDRSVKFQGHAAANNNLDKQSTLDRKKKNFTFSRKFPFMKSRDEKNEDGSDQEPFMLCYTQDDANAEGASEENVLSYEAVQRLSINYTRPVIILGPLKDRINDDLISEYPDKFGSCVPHTTRPKREYEVDGRDYHFVSSREQMERDIQNHLFIEAGQYNDNLYGTSVASVREVAEKGKHCILDVSGNAIKRLQVAQLYPVAVFIKPKSVDSVMEMNRRMTEEQAKKTYERAIKMEQEFGEYFTGVVQGDTIEEIYSKVKSMIWSQSGPTIWVPSKESL,MAPPIT interaction score,[3],1.68
same,MAPPIT interaction score,[4],0.743
sesB (protein) MGNISASITSQSKMGKDFDAVGFVKDFAAGGISAAVSKTAVAPIERVKLLLQVQHISKQISPDKQYKGMVDCFIRIPKEQGFSSFWRGNLANVIRYFPTQALNFAFKDKYKQVFLGGVDKNTQFWRYFAGNLASGGAAGATSLCFVYPLDFARTRLAADTGKGGQREFTGLGNCLTKIFKSDGIVGLYRGFGVSVQGIIIYRAAYFGFYDTARGMLPDPKNTPIYISWAIAQVVTTVAGIVSYPFDTVRRRMMMQSGRKATEVIYKNTLHCWATIAKQEGTGAFFKGAFSNILRGTGGAFVLVLYDEIKKVL,MAPPIT interaction score,[5]; MAPPIT configuration: N-C,0.0222
same,MAPPIT interaction score,[5]; MAPPIT configuration: N-N,-0.106
ihog (protein) MTLLTSSLLLFSLLTSRLEAIPVLEKSPAHPAHSAHPAHPAHPAHPAHPSPGVRILRAPESLVAPLGDEVVLECETSLQPERFEWSHRSSRSPGAGFKYLKTGTAKANVSQEAAISRLRVLVRPDTLGEYRCVGWFGPLVVTSTIARLELASTSLVDAQESESPLQWRVSAGNSVLWSCGQQVQSNPSASWSYYRNGVEIKPEFIGTNGNLFLSNVSSESSGSYSCQATNPASGERIQLPGSLQLQVTPEQRSESKSPHLLRGQPSSQEITIREGSSLLLLCPGVGSPPPTVVWSSPDVVGAVKNKRSKVFGHALEISNTRVNDAGTYICFQDNGVRPALEHYIKVHVEQPPQIVRPPWADLTNEGDRLKLECKATGVPTPEIYWLLNGHSSIDDSEAELSNNFLILHSVLKRHAGYVQCFARNRLGEHSAGTLLQVNPKQIQEPRESGGTHRPKPNQGSRQKQMYPPTPPNVTRLSDESVMLRWMVPRNDGLPIVIFKVQYRMVGKRKNWQTTNDNIPYGKPKWNSELGKSFTASVTDLKPQHTYRFRILAVYSNNDNKESNTSAKFYLQPGAALDPMPVPELLEIEEYSETAVVLHWSLASDADEHLITGYYAYYRPSSSAGEYFKATIEGAHARSFKIAPLETATMYEFKLQSFSAASASEFSALKQGRTQRPKTSTTEEPTLQMGDRDTTTPSHNETFNMSPMLTGTIGGGAVLILLLISTCFCVCRRRNSRSRGNNPNKPRMAELRDDFVPLGNCSPTKQRQRTRHIHITLNPLAQQQQQALEEKNDTDQDAPYYQRPSSYDYDPTLRRMSSSSLRRSQRTLERAGGSNGSNNGNNNNLNQSAEAGSIENPGKPGRVLMKRPRLSSRSENLSSGSLNSVGV,MAPPIT interaction score,[6]; MAPPIT configuration: N-C,-0.576
same,MAPPIT interaction score,[6]; MAPPIT configuration: N-N,-0.268
fd59A (protein) MHTSTDPMHTLHDSVSLSPPLIKSSRGGSSIGNGIGCSASSRTAAADAMSMGCDDSDIEPSSMGGSGAAGGNGDGSGSSGGPLVKPPYSYIALITMAILQSPHKKLTLSGICDFIMSRFPYYKDKFPAWQNSIRHNLSLNDCFIKVPREPGNPGKGNFWTLDPLAEDMFDNGSFLRRRKRYKRAPTMQRFSFPAVFGTLSPFWIRKPVPLVPVHFNVPNFNGSREFDVVHNPADVFDSALRADKKFNFFANAEASFYQGSQSGDKFDRLPFMNRGRGADVLDALPHSSGSGGGVGGGSESSRGSKYKSPYAFDVATVASAAGIPGHRDYAERLSAGGGYMDLNVYNDDADTEADAEAEGDDDSCEDKIDVESGNEQEDSHISDSVDSACTNRLDAPPEALIFEASAEASDSSPRRRFDSEPLVLRTSKQSSAKDFRIETLIGHHLHRGGSQEETSD,MAPPIT interaction score,[7],0.602
TH1 (protein) MEVEYDDSGWQGRAKGQTNPEETLEDNPQKTIQECLEKFLTPDYIMEPGIFTQLKRYFQSGGSPEEVISMLSENYKAVAQMANLLAEWLILAGVKVTEVQAMVENHLKEMILKSFDPKKADTIFTEEGETPDWLTEMIDHYTWRSLIYRLAEEYPDCLMLNFTIKLISDAGFQSEITSISTAAQQIEVFSRVLKTSIVKFLNNPDDVHGAIQECARMVCHGQHTYVYSQVLIQVLSQEQKGGFNMKRLSQEIIKYALQNNQNVTPITMALNGSAVYPQACQALTSMLTRNTLNPADITVLFRNYSGSDPPPIDLIRNPQFLELLVDALFRSGVKINPEHKPKYMFLLAYASAVIDQPAKKRPMTERMLNKEELKSTIQAIEKAHTICNVDQGSTELIAELQTLYNCIKYPVVGVGVIRWIENVVMEPSYFKLSTDSCPTHLAVLDEVAAVHPTLQQQILFLLIRLFESKQDELEILVQLEMKKMILDRMVNLLTRGCVVPVLRYIKQCCAIEDTDISLIRYFVTEVLETITHPYSPEFVQLFLPMVENEEITGTMRGEGDNDPVSEFIVHCKAHYTTV,MAPPIT interaction score,[8]; MAPPIT configuration: N-C,0.00492
same,MAPPIT interaction score,[8]; MAPPIT configuration: N-N,-0.0162
slp2 (protein) MVKIEEGLPSSEISAHSLHFQHHHHPLPPTTHHSALQSPHPVGLNLTNLMKMARTPHLKSSFSINSILPETVEHHDEDEEEDVEKKSPAKFPPNHNNNNLNTTNWGSPEDHEAESDPESDLDVTSMSPAPVANPNESDPDEVDEEFVEEDIECDGETTDGDAENKSNDGKPVKDKKGNEKPPYSYNALIMMAIRQSSEKRLTLNGIYEYIMTNHPYYRDNKQGWQNSIRHNLSLNKCFVKVPRHYDDPGKGNYWMLDPSAEDVFIGGSTGKLRRRTTAASRSRLAAFKRSLIGPMFPGLAAYPQFGQFLTYPPTAPSLLASMYQRYNPFAPKGGPGHPGLPPGLPGLPGPPGPQGPPGPPPPPFVAPPTSSELYQRLQYQQLLHQHAAAAALAAHQRQLSVAAASAASQPPPTHHHPHLAVGQAPLSPGGDSPGPSPQPLHKPVTVVSRNS,MAPPIT interaction score,[9],-0.371
Uba5 (protein) MSHAIDELQAIIADLKTELETEPKSSGGVASNSRLARDRIDRMSAEVVDSNPYSRLMALQRMNIVKDYERIRYKAVAIVGVGGVGSVTADMLTRCGIGKLILFDYDKVELANMNRLFFTPDQAGLSKVAAAAATLSFINPDVEIETHNYNITTVENFDRFLDTISQGGRIAGQPVDLVLSCVDNFEARMAINAACNERNLNWFESGVSENAVSGHIQFIRPGDTACFACAPPLVVAENIDEKTLKREGVCAASLPTTMGITAGFLVQNALKYLLNFGEVSDYLGYNALSDFFPKMTLKPNPQCDDRNCLVRQKEFQARPKPVLIEEKAVSEEPLHATNEWGIELVAEDAPESNTTPAETPVMGEGLRLAYEAPEKSSETSEETVSAATADETSLEDLMAQMKSM,MAPPIT interaction score,[10],0.0658
eIF2gamma (protein) MATAEAQIGVNRNLQKQDLSNLDVSKLTPLSPEVISRQATINIGTIGHVAHGKSTVVKAISGVQTVRFKNELERNITIKLGYANAKIYKCDNPKCPRPASFVSDASSKDDSLPCTRLNCSGNFRLVRHVSFVDCPGHDILMATMLNGAAVMDAALLLIAGNESCPQPQTSEHLAAIEIMKLKQILILQNKIDLIKESQAKEQYEEITKFVQGTVAEGAPIIPISAQLKYNIDVLCEYIVNKIPVPPRDFNAPPRLIVIRSFDVNKPGCEVADLKGGVAGGSILSGVLKVGQEIEVRPGVVTKDSDGNITCRPIFSRIVSLFAEQNELQYAVPGGLIGVGTKIDPTLCRADRLVGQVLGAVGQLPDIYQELEISYYLLRRLLGVRTDGDKKGARVEKLQKNEILLVNIGSLSTGGRISATKGDLAKIVLTTPVCTEKGEKIALSRRVENHWRLIGWGQIFGGKTITPVLDSQVAKK,MAPPIT interaction score,[11],0.425
MED8 (protein) MQRDEKLFELTLDTVLQRLNDLKLAVLSMIQKLELEYETINWPTFLDNFAIISSHLTGLTKILAKEQCPPLRNRTVLPLLVSMDRDDTLINITEGRVPVFSHDIVPDYLRTRPDPITEQKMLQNEQKAANLTNDAAMKQVTQYNKVVSHVLDMVSKAREEWEIESSSRTGIQQTSSMADTQLLVAAVGMGKGLKLTNYGPGPGMMVPPSIRAPSPMGGPAMSPGNVQQQLGKAPSAVKTNIKSANQVHPFSR,MAPPIT interaction score,[12]; MAPPIT configuration: N-C,3.01
same,MAPPIT interaction score,[12]; MAPPIT configuration: N-N,2.19
